Activity calls are given as the source filed them.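 The calls were made as follows, unless noted: active = visually confirmed hit in the image check and inhibition above 20%; inconclusive = visually confirmed hit but inhibition not above 20%; inactive = no visual hit in the image check.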
Columns and labels:
[1] = inhibitors of TNFa-induced NFkB p65 translocation, primary screen, imaging, HUVEC, MLSMR starter and 10KST1 sets (AID 438;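 active = inhibition above 20% together with a positive visual image hit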;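 also: compound added about 3h40 before a 20 min TNFalpha stimulation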;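 as to inhibition: signal is the nuclear over cytoplasmic p65 intensity ratio per well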); conditions: HUVEC TNFa-induced p65 nuclear translocation; cell count: measured here: nuclei count (cytotoxicity indicator), at 2.08 µM; inhibition: at 2 µM, stronger effect = higher value, 0% TNFa-plus-vehicle, 100% no-TNFa wells
[2] = reduction of polyQ htt aggregates in cells – imaging, exon1htt(103Q)mCFP cells, high-content imaging, primary screen (AID 483;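 active = visual image review flags a hit and inhibition of aggregation exceeds 20%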;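 also: compound exposure lasted 3 days before fixation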;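 as to nuclei count: percent of the per-plate median nuclei count of sample wells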); conditions: exon1htt(103Q)mCFP cell line, aggregate imaging, at 2 µM; inhibition of aggregation: stronger effect = higher value; nuclei count: measured here: cell count, toxicity
[3] = endothelial E-selectin expression blockers – imaging, HUVEC, immunofluorescence, MLSMR starter and 10KST1 sets, primary screen (AID 487); conditions: HUVEC TNFalpha-induced E-selectin immunofluorescence imaging, at 2 µM; inhibition: stronger effect = higher value; nuclei count: measured here: cell number, toxicity;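 as to inhibition: signal is fraction of cell area covered by stained E-selectin grains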;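 as to nuclei count: 100% = median nuclei count of all wells on the same plate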
[4] = target: Voltage-gated potassium channel subunit beta-2 (Rattus norvegicus) (UniProt P62483); experiment: inhibitors of rat Kvbeta2 reductase activity – biochemical, NADPH fluorescence, primary screen (AID 622;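 active = fluorescence slope higher than the sample average by over 3 SD, cut at about -0.22 in these data, passing the limit was not always enough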;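 also: slope of raw intensity against log time taken from 70 to 1610 s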); conditions: recombinant KvBeta, 4-cyanobenzaldehyde reduction, at 10 µM, stronger effect = higher value
Sequence of Voltage-gated potassium channel subunit beta-2 (Rattus norvegicus) (P62483 whole entry, looked up): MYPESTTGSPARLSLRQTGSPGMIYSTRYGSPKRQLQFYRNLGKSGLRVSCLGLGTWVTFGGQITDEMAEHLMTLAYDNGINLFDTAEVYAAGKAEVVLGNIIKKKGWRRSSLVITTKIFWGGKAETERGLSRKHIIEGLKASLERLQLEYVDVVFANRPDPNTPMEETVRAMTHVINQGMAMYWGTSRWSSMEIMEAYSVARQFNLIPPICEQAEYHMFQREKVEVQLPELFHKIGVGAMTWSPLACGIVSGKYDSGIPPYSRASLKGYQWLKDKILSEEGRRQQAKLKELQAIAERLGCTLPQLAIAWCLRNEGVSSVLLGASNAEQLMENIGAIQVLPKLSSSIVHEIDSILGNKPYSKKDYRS

[5] = target: Voltage-gated potassium channel subunit beta-2 (Rattus norvegicus) (UniProt P62483); experiment: enhancers of rat Kvbeta2 NADPH turnover – biochemical, NADPH fluorescence, primary screen (AID 623;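 active = NADPH fluorescence slope more negative than the mean of all samples by about 3 SD, 99.7% confidence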;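 also: fluorescence intensity change per second fitted from 20 to 320 s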); conditions: Recombinant KvBeta, NADPH fluorescence decrease slope, 10 min; at 10 µM; stronger effect = lower value
[6] = target: Alpha-2C adrenergic receptor (Homo sapiens) (UniProt P18825); experiment: compounds altering alpha2C-coupled GIRK flux – cell-based, HEK293 alpha2C/GIRK1/2, thallium flux, primary screen (AID 624;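 active = fluorescence slope after compound addition differing from the mean of all screened samples at 99.7% confidence, in either direction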;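 also: slope of fluorescence ratio to pre-addition baseline per second over 15 to 24 s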); conditions: thallium flux BTC fluorescence, at 10 µM, actives lie on both sides
Sequence of Alpha-2C adrenergic receptor (Homo sapiens) (P18825 whole entry, looked up): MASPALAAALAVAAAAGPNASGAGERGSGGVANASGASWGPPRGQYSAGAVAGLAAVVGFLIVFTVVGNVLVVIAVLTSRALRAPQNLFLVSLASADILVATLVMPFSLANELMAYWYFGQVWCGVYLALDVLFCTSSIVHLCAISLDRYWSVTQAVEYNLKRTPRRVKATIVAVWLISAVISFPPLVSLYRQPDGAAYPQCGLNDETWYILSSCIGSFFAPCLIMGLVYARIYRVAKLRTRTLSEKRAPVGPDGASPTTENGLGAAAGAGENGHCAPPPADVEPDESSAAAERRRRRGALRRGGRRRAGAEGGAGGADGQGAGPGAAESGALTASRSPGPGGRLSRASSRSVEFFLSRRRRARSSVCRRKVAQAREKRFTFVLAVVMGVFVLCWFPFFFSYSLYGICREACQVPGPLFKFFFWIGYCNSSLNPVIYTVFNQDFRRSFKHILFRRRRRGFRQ

[7] = blockers of RIG-like receptor reporter activation – cell-based, Sendai virus stimulus, luciferase, 10K MLSCN set, TLR/RLR signaling modifier project, primary screen (AID 602276;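 active = inhibition at or above 50% at 10 µM; inactive = inhibition below 50%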;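 also: firefly luciferase from ISG56 promoter only with Renilla not read in this screen; 0% = Sendai virus plus DMSO and 100% = medium plus DMSO without virus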); conditions: HEK293 RL24 IRF3 luciferase reporter, at 10 µM, stronger effect = higher value
[8] = TLR3 IRF3 reporter activation blockers – cell-based, poly I:C stimulus, luciferase, 10K MLSCN set, primary screen (AID 602277;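 active = inhibition of the reporter signal at or above 50%; inactive = inhibition below 50%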); conditions: HEK293-TLR3 RL24 IRF3 luciferase reporter, at 10 µM, stronger effect = higher value

SMILES	cell count [1]	inhibition [1]	inhibition of aggregation [2]	nuclei count [2] [%]	inhibition [3]	nuclei count [3] [%]	fluorescence slope [4]	NADPH fluorescence slope [5]	slope [6]	inhibition [7]	inhibition [8]
CCC(C)NC(=O)CC1Oc2ccc(C)cc2NC1=O (stereo not drawn)	585	-2% (inactive)	9.7% (inactive)	100	-116% (inactive)	126	-0.56 (inactive)	-1.5e-05 (inactive)	0.00629 (inactive)	2.24% (inactive)	22.9% (inactive)
O=c1[nH]c(NCc2ccco2)nnc1Cc1ccccc1Cl	643	1.8% (inactive)	-15.1% (inactive)	111	-18.6% (inactive)	124	-0.515 (inactive)	-0.000182 (inactive)	0.0051 (inactive)	6.89% (inactive)	40.7% (inactive)
c1ccc(CNc2ncnc3ccccc23)cc1	537	-12.4% (inactive)	-8.7% (inactive)	70.8	-32.1% (inactive)	107	-0.408 (inactive)	-4.8e-05 (inactive)	0.00588 (inactive)	-14.3% (inactive)	-78% (inactive)
O=C(Nc1ccc2nc(-c3cccs3)[nH]c2c1)c1ccco1	334	-0.7% (inactive)	23% (inactive)	78.8	-132% (inactive)	119	-0.429 (inactive)	-7.7e-05 (inactive)	0.00445 (inactive)	-35.6% (inactive)	-87.4% (inactive)
CC(C)(C)OC(=O)NCCc1nnc(SCC(=O)c2ccc(Cl)cc2)o1	282	-3.2% (inactive)	36.8% (inactive)	77.1	-56.7% (inactive)	85.4	-0.495 (inactive)	1.3e-05 (inactive)	0.00407 (inactive)	5.48% (inactive)	34.1% (inactive)
CCc1noc(C)c1C(=O)NCCc1ccc(OC)c(OC)c1	395	3.7% (inactive)	-16.2% (inactive)	121	11.4% (inactive)	96.9	-0.468 (inactive)	-4.2e-06 (inactive)	0.00531 (inactive)	14.3% (inactive)	19.8% (inactive)
O=c1c2ccccc2nnn1CSc1nnc2sc3ccccc3n12	558	-14.2% (inactive)	-28.8% (inactive)	109	-56% (inactive)	111	-0.521 (inactive)	-4.5e-05 (inactive)	0.00436 (inactive)	49% (inactive)	42.1% (inactive)
Cc1cc(C)c(S(=O)(=O)Nc2cccnc2)c(C)c1	610	-4.7% (inactive)	-11.3% (inactive)	119	-20.4% (inactive)	113	-0.614 (inactive)	-5.3e-05 (inactive)	0.00327 (inactive)	17.2% (inactive)	15.7% (inactive)
Cc1cc(C)c(NC(=O)CSc2nnc(-c3ccncc3)n2Cc2ccco2)c(C)c1	412	-5% (inactive)	-19.2% (inactive)	111	-107% (inactive)	113	-0.335 (inactive)	-3.5e-05 (inactive)	0.00447 (inactive)	5.1% (inactive)	10.2% (inactive)
CCCNC(=O)c1ccccc1NC(=O)CN(c1ccccc1OCC)S(C)(=O)=O	654	-8.2% (inactive)	-11% (inactive)	105	-142% (inactive)	102	-0.465 (inactive)	-5.5e-06 (inactive)	0.00349 (inactive)	-1.76% (inactive)	20.9% (inactive)
Cc1cc(C)cc(NC(=O)C2CCCN(S(=O)(=O)c3cnc[nH]3)C2)c1 (stereo not drawn)	595	17.2% (inactive)	-39.1% (inactive)	97.1	-30% (inactive)	124	-0.523 (inactive)	1.2e-05 (inactive)	0.00642 (inactive)	14.1% (inactive)	33.8% (inactive)
CCOC(=O)N1CCN(C(=O)CSCC(=O)Nc2nc(-c3ccc(OC)cc3)cs2)CC1	450	2.7% (inactive)	-44% (inactive)	54	41.9% (inactive)	91.3	-0.425 (inactive)	-8.7e-05 (inactive)	0.00636 (inactive)	-14.1% (inactive)	-24.6% (inactive)
Oc1c(C(c2ccccc2)N2CCc3ccccc3C2)sc2ncnn12 (stereo not drawn)	651	1.3% (inactive)	-23.6% (inactive)	111	-25.4% (inactive)	117	-0.618 (inactive)	-3.4e-05 (inactive)	0.00688 (inactive)	12.6% (inactive)	30.7% (inactive)
CC(=O)Nc1cccc(NC(=O)c2ccco2)c1	286	2.5% (inactive)	-7.1% (inactive)	122	-72.9% (inactive)	131	-0.391 (inactive)	2.6e-05 (inactive)	0.00425 (inactive)	5.39% (inactive)	26.7% (inactive)
CN(C)S(=O)(=O)c1ccc(Oc2ccc(S(=O)(=O)N(C)C)cc2)cc1	273	-4.4% (inactive)	-0.5% (inactive)	89.3	8.2% (inactive)	80.6	-0.42 (inactive)	3.1e-05 (inactive)	0.00921 (inactive)	-5.78% (inactive)	-20.3% (inactive)
c1ccc(CSc2nnc(-c3cccs3)n2Cc2ccco2)cc1	601	-13.3% (inactive)	-3.7% (inactive)	102	51.5% (inactive)	102	-0.488 (inactive)	3.8e-06 (inactive)	0.00593 (inactive)	-8.26% (inactive)	-9.64% (inactive)
O=P(O)(CN1CCCCCC1)CN1CCCCCC1	575	13.9% (inactive)	-5.3% (inactive)	107	6% (inactive)	112	-0.484 (inactive)	-5.2e-05 (inactive)	0.0053 (inactive)	-7.54% (inactive)	17.4% (inactive)
O=C(c1ccco1)N1CCN(C(=O)C2CC(c3ccc(F)cc3)=NO2)CC1 (stereo not drawn)	448	-12.3% (inactive)	-13.2% (inactive)	106	-12.7% (inactive)	112	-0.622 (inactive)	2.2e-07 (inactive)	0.00657 (inactive)	7.52% (inactive)	13.1% (inactive)
CC(C)c1nnc(SCC(=O)NCc2ccco2)n1C	248	2.2% (inactive)	-12.1% (inactive)	77	21.4% (inactive)	86.7	-0.485 (inactive)	1.5e-05 (inactive)	0.00695 (inactive)	3.77% (inactive)	97.8% (active)
CCOC(=O)C1=C(c2ccccc2)N2CCN=C2S1	507	-12.1% (inactive)	18.9% (inactive)	59	-12.3% (inactive)	94.2	-0.521 (inactive)	-1.6e-06 (inactive)	0.00413 (inactive)	1.18% (inactive)	6.97% (inactive)
CCOC(=O)c1ccc(NC(=O)CSCc2ccco2)cc1	680	-1.5% (inactive)	-9.1% (inactive)	108	-4.5% (inactive)	97.2	-0.471 (inactive)	-2.1e-06 (inactive)	0.0058 (inactive)	1.64% (inactive)	-14.9% (inactive)
Cc1cc(C(=O)NCc2ccc(S(N)(=O)=O)cc2)cs1	321	4.7% (inactive)	-10.8% (inactive)	108	9.5% (inactive)	91.3	-0.63 (inactive)	-2.4e-05 (inactive)	0.00394 (inactive)	13.4% (inactive)	10.9% (inactive)
CN1CCN(Cc2nc3c(c(=O)n(C)c(=O)n3C)n2Cc2ccccc2Cl)CC1	746	-15.7% (inactive)	4.7% (inactive)	100	-14.4% (inactive)	105	-0.409 (inactive)	-2e-05 (inactive)	0.00482 (inactive)	4.15% (inactive)	45.1% (inactive)
C/C=C/Cn1c(Br)nc2c1c(=O)[nH]c(=O)n2C	650	10.6% (inactive)	-10.8% (inactive)	73	20.1% (inactive)	103	-0.625 (inactive)	-4.7e-05 (inactive)	0.00443 (inactive)	15.1% (inactive)	10.7% (inactive)
CN(C)c1cccc2c(S(=O)(=O)Nc3ccccn3)cccc12	679	11.1% (inactive)	11.7% (inactive)	101	22.1% (inactive)	86.9	-0.318 (inactive)	-1.7e-05 (inactive)	0.00542 (inactive)	11.3% (inactive)	19.3% (inactive)
COc1ccc(N2CCN(C(=O)c3c(-c4ccccc4)noc3C)CC2)cc1	650	1.1% (inactive)	-16% (inactive)	90.4	-7.4% (inactive)	96	-0.578 (inactive)	-3.3e-05 (inactive)	0.00611 (inactive)	-19.4% (inactive)	-16.5% (inactive)
O=C(NCCSc1c[nH]c2ccccc12)c1ccc(Br)o1	564	3.9% (inactive)	-4.5% (inactive)	114	-35.7% (inactive)	113	-0.559 (inactive)	-4.4e-05 (inactive)	0.00687 (inactive)	6.55% (inactive)	-6.47% (inactive)
Cc1ccc2cc(CN(Cc3ccc4c(c3)OCO4)Cc3nnnn3Cc3ccco3)c(=O)[nH]c2c1C	338	0.9% (inactive)	29.2% (inactive)	49	-79.9% (inactive)	109	-0.389 (inactive)	4.5e-05 (inactive)	0.00797 (inactive)	39.3% (inactive)	79.5% (active)

Source: PubChem BioAssay
